Screens as filed in PubChem BioAssay.
TSHR antagonist – antagonists of human thyroid stimulating hormone receptor; TSHR-expressing cells, TSH-stimulated cAMP HTRF, 2 h; stronger effect = lower value; activity change, negative = inhibition, % at 11.5 µM; hit rate 0.2% among 330,000;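 active = activity change below a set negative limit, meaning inhibition stronger than a set level, cut at about -70% in these data; inconclusive = activity change between two set negative limits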
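Inhibition of cAMP made by TSHR-expressing cells under TSH stimulation (4nM final, EC80; 2 h, 37 deg C) is quantified with a one-step lysis HTRF kit, anti-cAMP cryptate versus cAMP-d2.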
Coupling enz – coupling enzyme interference in Giardia aldolase counter-screen; coupling enzyme system counterscreen, AmpLite Red fluorescence; activity change, negative = inhibition, % at 58.2 µM, hits read low; hit rate 0.67% among 290,000; AID 2472; in the data active = activity change below about -30%
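Compounds tested against the coupling enzymes alone at 57.5 uM final; readout was AmpLite Red fluorescence (525/598 nm) after 20 min at RT.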
ELG1 repair inh – blocks ELG1-dependent DNA repair in HEK293T cells | Potency, µM (top dose mostly 46.1 µM), for the others: at the top dose activity change, negative = inhibition, most hits filed as inhibitors | HEK293T ELG1-luciferase reporter, luminescence, 16 h; DNA damage induced by 5-fluorouridine | hit rate 2.3% among 330,000 | AID 504467; also: potency is read from the fitted curve at half-maximal effect; nearly all actives have a fitted effect of over 55% in size
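DMSO vehicle served as the neutral condition. Each well held 2,000 cells given 5-fluorouridine plus compound; after 16 hr at 37 °C/5% CO2, ONE-Glo was added and luciferase measured 30 min later.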
RORg inh – ROR gamma (mouse) transcription inhibition | hit rate 5.4% among 310,000 | Potency, µM (titrated, usually from 53.6 µM), for inactives: at the highest dose activity change, negative = inhibition, hits mostly inhibitors | AID 2551 | Drosophila S2 Gal4-RORgamma UAS-luciferase reporter, 20 h | P51450; also: potency is read from the fitted curve at half-maximal effect; nearly all actives have a fitted effect of over 60% in size
Target sequence (P51450 whole entry, looked up, the tested form may be a part): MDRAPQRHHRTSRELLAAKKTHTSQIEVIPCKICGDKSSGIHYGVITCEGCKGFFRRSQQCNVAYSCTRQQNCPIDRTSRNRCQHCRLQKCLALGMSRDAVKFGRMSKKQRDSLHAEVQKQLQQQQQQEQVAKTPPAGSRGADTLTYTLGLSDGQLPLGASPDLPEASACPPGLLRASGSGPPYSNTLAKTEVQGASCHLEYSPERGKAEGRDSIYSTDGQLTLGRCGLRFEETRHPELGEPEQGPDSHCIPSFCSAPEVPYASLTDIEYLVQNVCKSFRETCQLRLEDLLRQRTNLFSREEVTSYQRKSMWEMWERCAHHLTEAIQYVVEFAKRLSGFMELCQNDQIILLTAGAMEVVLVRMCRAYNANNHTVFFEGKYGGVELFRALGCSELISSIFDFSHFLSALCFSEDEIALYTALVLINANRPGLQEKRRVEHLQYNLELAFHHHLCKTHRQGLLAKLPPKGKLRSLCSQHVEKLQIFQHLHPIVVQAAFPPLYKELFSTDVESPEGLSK
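Schneider cells (Drosophila), stable Gal4 DBD–ROR gamma + UAS-luc; 1 hr cmpd preincubation; Cu2+ induction 700 uM final; 20 hr ambient; luminescence.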
Gal4-VP16 FLuc – inhibits Gal4-VP16 luciferase reporter, ROR gamma counter-screen | Drosophila S2 Gal4-VP16 UAS-luciferase, luminescence, 20 h | Potency, µM (series often up to 53.6 µM), without a hit: at the top dose activity, negative = inhibition, usual class: inhibitors | hit rate 3.5% among 310,000 | AID 2546;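 also: Gal4-VP16 expression switched on by copper sulfate through the metallothionein promoter; potency is read from the fitted curve at half-maximal effect; nearly all actives have a fitted effect of over 50% in size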
The depositor's hits bear a star; ? = inconclusive; · = not tested or not shown; [ ] = another dose, or the depositor's remark. This is a sample that favours compounds with a hit; in the whole collection about 8% have one here. Unless noted, calls follow the shape of the dose curve; as a rule, active = well fitted curve in the direction sought with a large enough effect; inconclusive = small, poorly fitted or top-dose-only effect, or another doubt; inactive = no such curve, though single readings can be large; an effect the other way counts as inactive or inconclusive. % is scaled to controls: 0 for no effect and ±100 for the full control effect.

SMILES	TSHR antagonist	Coupling enz	ELG1 repair inh	RORg inh	Gal4-VP16 FLuc
C[C@H](C(=O)O)c1ccc2cc(O)ccc2c1	·	0	·	-23%	-11%
CCOc1cc(NC(=S)NCC2CCCO2)c(OCC)cc1NC(=O)c1ccccc1F (stereo unspecified)	-14	-1	23µM*	3.2µM*	7.9µM*
O=C(/C=C/Nc1ccc([N+](=O)[O-])cc1Br)c1cccc2ccccc12	3	-2	?	2.5µM*	?
CCn1nc(C(=O)N2CCN(Cc3nc4ccccc4s3)CC2)c2ccccc2c1=O	-25	·	?	·	·
CN1C[C@@H]2[C@@H]3C(=O)N(Cc4ccccc4)C(=O)[C@@H]3[C@](C)(C1=O)N2C(=O)c1ccc(Cl)cc1	-13	·	?	·	·
Cc1ccccc1OCCn1cc(C(=S)N2CCN(C)CC2)c2ccccc21	1	-6	-22%	13µM*	-15%
O=C(CNC(=O)C1COc2ccccc2O1)N/N=C\c1ccc(Cl)cc1 (stereo unspecified)	0	-2	-2%	-36%	12%
Cc1ccccc1OCC(=O)Nc1ccc(N2CCN(C(=O)c3ccco3)CC2)cc1	0	-1	21µM*	?	-2%
Cn1c(Cc2ccccc2)nnc1SCC(=O)NC1CCCC1	11	2	21%	-2%	-2%
Cc1ccc(N(C)S(=O)(=O)c2cccc(C(=O)OCC(=O)c3c(N)n(C)c(=O)n(C)c3=O)c2)cc1	-20	·	16µM*	·	·
O=C1C(NS(=O)(=O)c2cccs2)=C(N2CCOCC2)C(=O)c2ccccc21	10	-24	-5%	-23%	-13%
COc1ccc(/C=N\NC(=O)C2=NNC(=O)C2C)cc1 (stereo unspecified)	2	4	?	13µM*	3.2µM*
COc1ccc(C(=O)NC(=S)N2CCNC(=O)C2)cc1Br	3	0	0%	16µM*	?
N#Cc1cc2cc3c(cc2nc1SCC(=O)N1CCCC1)OCCO3	1	0	?	-4%	10%
S=c1nc(C23CC4CC(CC(C4)C2)C3)[nH][nH]1	6	-3	-1%	-36%	0%
Nc1ccc(C(=O)NC2CCSc3ccccc32)cc1[N+](=O)[O-] (stereo unspecified)	-42	·	?	?	7.9µM*
CCNC(=S)N/N=C(\C)c1ccc2ccccc2c1	3	-5	?	2.8µM*	7.1µM*
CN(C)c1ccc(NC(=O)c2ccc(N3CCOCC3)nc2)cc1	-23	·	?	27%	-1%
N#C/C(=C\c1cccc([N+](=O)[O-])c1)C(=O)Nc1cccnc1	4	0	3%	-2%	5%
N=C1/C(=C/c2ccc(-c3cccc(C(=O)O)c3)o2)C(=O)N=C2SC=C(c3ccccc3)N12	-38	-10	?	3%	0%
O=C(/C=C/c1ccccc1Cl)c1ccccc(=O)c1O	18	2	?	3.5µM*	5.6µM*
N#C/C(=C(/O)COC(=O)CCCNC(=O)c1ccc(Cl)cc1)c1nc2ccccc2[nH]1	-15	-2	4%	11µM*	?
CC(C)c1ccc(NC(=S)NC2CCN(Cc3ccccc3)CC2)cc1	22	3	-5%	16µM*	?
CC(C)(C)NC(=O)COC(=O)c1ccc(Cl)nc1	2	4	-9%	1%	1%
CCOC(=O)C1CCN(S(=O)(=O)c2ccc3c(c2)CC(C)N3C(=O)C2CC2)CC1 (stereo unspecified)	-15	2	-6%	-2%	2%
SMILES	TSHR antagonist	Coupling enz	ELG1 repair inh	RORg inh	Gal4-VP16 FLuc
NC(=O)N/N=C\c1ccc([N+](=O)[O-])o1	·	2	·	?	-7%[17 µM]
Cc1cc(NS(=O)(=O)c2ccc(NC(=O)c3ccc(Cl)cc3[N+](=O)[O-])cc2)no1	4	6	-3%	·	·
CN1/C(=C\C=N\O)C(C)(C)c2ccccc21	-8	-8	-2%	-19%	-19%
O=C(N/N=C\c1ccco1)c1cncc(Br)c1	19	5	-1%	?	?
C/C=N\NC(=O)COc1cc(C)ccc1C	-8	0	3%	13µM*	-1%
CCCC1(C(=O)OC)C=C2C(=C(C(C)C)C(=O)C2C)CN1 (stereo unspecified)	·	-4	·	6%	3%
CN(C)C1=NC[C@H](Cc2ccccc2)N1CC1CCCCCC1	-4	·	-13%	·	·
C/C(=N\NC(=O)c1cc(Br)ccc1O)c1cccs1	-9	-8	?	10µM*	?
CC(C)CN(C(=O)CSc1ccc2c(c1)OCCO2)c1c(N)n(CC(C)C)c(=O)[nH]c1=O	6	·	2%	·	·
CCOc1ccc(C(=O)N/N=C/c2cc(Cl)ccc2[N+](=O)[O-])cc1	19	2	8%	?	5.6µM*
O=S(=O)(NCC1CCCO1)c1ccc(S(=O)(=O)N(Cc2ccc(F)cc2)Cc2ccccn2)cc1 (stereo unspecified)	-11	2	-10%	26%	4%
CCCC(=O)Nc1nnc(CC(=O)N2CCCC2)s1	-12	0	?	1.3µM*	-6%
O=C(Nc1ccc(Br)cn1)c1cccc(C(=O)Nc2ccc(Br)cn2)c1	-6	0	?	?	1.3µM*
CCCCC(=O)NC(=S)NNC(=O)CCc1ccccc1	3	2	0%	11µM*	-7%
Cc1sc2ncnc(N3CCC(C(=O)Nc4ccccc4C(C)(C)C)CC3)c2c1C	-11	·	9.2µM*	·	·
Cc1nc2ccccc2nc1N1CCCCC1	13	4	18%	19%	16%
Cc1ccc(CSc2n[nH]c(N)n2)cc1	-2	5	13%	0%	1%
CCC(=O)NC(=S)Nc1ccc(NC(=O)c2ccc(Br)o2)cc1	-6	-7	?	11µM*	9%
CN1C(=O)CC(Nc2cccc3cccc(N)c23)C1=O (stereo unspecified)	-28	-41*	?	-10%	-22%
O=[N+]([O-])C(/C=C(\Cl)[N+](=O)[O-])=C(N1CCCCC1)N1CCCCC1	-6	-2	-30%	?	14µM*
COc1ccc(/C=C2\SC(=S)N(CCC(=O)Nc3ccc(C(=O)O)cc3)C2=O)cc1	-2	4	3%	-39%	5%
CN(C)c1ccc(C(=S)N2CCN(S(=O)(=O)c3ccccc3)CC2)cc1	6	1	-3%	-4%	-5%
